The panel holds about 83,000 compounds, 20% with a hit somewhere; the sample as a whole holds those more often.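 Step 1: grow cells in 96-well plates. Step 2: add test compound at a single concentration. Step 3: incubate 48 h. Step 4: record percent growth.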 Active and inactive are the calls of the source. How the source made its calls: active means growth percent below 10; inactive means the rest.
Assays:
Assay in all cases: NCI-60 one-dose screen, 48 h (100 = growth as untreated, 0 = no growth, -100 = all killed)
Settings in all cases: 10 µM unless noted
[1] = tested on: NCI-H23 lung
[2] = tested on: NCI-H226 lung
[3] = tested on: NCI-H322M lung
[4] = tested on: HOP-62 NSCLC
[5] = tested on: NCI-H460 lung
[6] = tested on: NCI-H522 lung
[7] = tested on: A549/ATCC NSCLC
[8] = tested on: 786-0 renal
[9] = tested on: COLO 205 colon
[10] = tested on: DU-145 prostate
[11] = tested on: K-562 leukemia
[12] = tested on: MALME-3M melanoma
[13] = tested on: MDA-MB-231 breast
[14] = tested on: RXF 393 renal
[15] = tested on: SF-268 CNS
[16] = tested on: SF-295 CNS
[17] = tested on: SF-539 CNS
[18] = tested on: UACC-257 melanoma
[19] = tested on: M14 melanoma
[20] = tested on: HCT-15 colon

Measured: growth

CCOC(=O)c1c(NC(=O)C2CCCCC2C(=O)O)sc2c1CCCC2 (stereo not drawn)
inactive: [1] 99.4% | [2] 95.5% | [3] 86.4% | [4] 104% | [5] 109% | [6] 94% | [7] 97.6% | [8] 106% | [9] 114% | [10] 108% | [11] 102% | [12] 109% | [13] 105% | [14] 114% | [15] 105% | [16] 96.3% | [17] 102% | [18] 92.1% | [19] 106% | [20] 106%

Fc1ccc(-c2nc(Nc3ccc(-c4nc5ccccc5[nH]4)cc3)nc(N3CCOCC3)n2)cc1
active: [1] -83.4% | [2] -64.5% | [3] -92.8% | [4] -73.9% | [5] -80.3% | [6] -73.9% | [7] -75.2% | [8] -94.5% | [9] -68.4% | [10] -94% | [11] -100% | [12] -73.4% | [13] -76.7% | [14] -91.1% | [15] -82.7% | [16] -94.4% | [17] -92.7% | [19] -82.6% | [20] -92.6%

CC(c1ccccn1)C(C)(O)C(C)c1ccccn1 (stereo not drawn)
inactive: [1] 104% | [2] 103% | [3] 118% | [4] 101% | [5] 113% | [6] 112% | [7] 106% | [8] 107% | [9] 108% | [10] 101% | [11] 103% | [12] 121% | [13] 92.8% | [14] 115% | [15] 100% | [16] 107% | [17] 99.7% | [18] 99.8% | [19] 90.6% | [20] 97.4%

O=C(Nc1cccc([N+](=O)[O-])c1)c1cccc(C(=O)Nc2cccc([N+](=O)[O-])c2)c1
inactive: [1] 107% | [2] 71% | [3] 77.1% | [4] 106% | [5] 74% | [6] 22.5% | [7] 59.9% | [8] 73.9% | [9] 120% | [10] 84.5% | [11] 91.2% | [12] 49.5% | [13] 83.1% | [14] 29.4% | [15] 30.2% | [16] 67.3% | [17] 84.3% | [18] 77% | [19] 85.4% | [20] 85.5%

CC1=C(C(=O)Nc2ccccc2)C(c2ccc3c(c2)OCCO3)NC(=O)N1 (stereo not drawn)
inactive: [1] 101% | [2] 102% | [3] 107% | [4] 104% | [5] 107% | [6] 104% | [7] 98.8% | [8] 100% | [9] 105% | [10] 114% | [11] 98.5% | [12] 96.9% | [13] 118% | [14] 116% | [15] 100% | [16] 114% | [17] 100% | [18] 102% | [19] 103% | [20] 106%

O=C(CSc1nnc(Nc2ccccc2)s1)NCCc1ccc(F)cc1
inactive: [1] 131% | [2] 85.1% | [3] 115% | [4] 103% | [5] 105% | [6] 91.5% | [7] 124% | [8] 95.6% | [9] 115% | [10] 105% | [11] 107% | [12] 97.4% | [13] 91.5% | [14] 113% | [15] 109% | [16] 102% | [17] 96.4% | [19] 103% | [20] 120%

From PubChem BioAssay (NCI)
